For 13 compounds, z-score and composite z-score results are on record in PubChem BioAssay.

The source made the active and inactive calls. Unless noted, the rule behind the calls is not given here.

Experiment [1] in a line: resazurin metabolic signal in HepG2 cells – cell-based, resazurin fluorescence, 24 h, PK04 Diversity Set, profiling panel (AID 1172). Note: test concentration not given here. The note with it: HepG2 viability, higher = more signal. A general note: Resazurin is reduced to fluorescent resorufin, in cell work by metabolically active cells.
Experiment [2] is described as follows: budding yeast growth changes without added modifier – OD600, strain BY4716, 24 h, basal condition, primary screen (AID 1173). To be noted: S. cerevisiae BY4716 growth, OD600, 24 h; higher = more signal, called active from +8 up or from −8 down.
Experiment [3] can be described thus: viability profiling in MM1S myeloma cells – cell-based, resazurin fluorescence, basal, 24 h, PK04 Diversity Set, profiling panel (AID 1174).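 Note: MM1S multiple myeloma cell line; test concentration not given here.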 To be noted: higher = more signal, called active from +8 up or from −8 down.
Experiment [4] addresses Dihydroorotate dehydrogenase (quinone), mitochondrial (Plasmodium falciparum (isolate 3D7)) (UniProt Q08210). Put plainly: inhibition of P. falciparum DHODH – biochemical, C-terminal His tag, absorbance 600 nm, primary screen (AID 1175).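 Note: recombinant parasite enzyme with a five histidine tag at its C terminus; test concentration not given here.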 The note with it: PfDHODH enzyme, DCIP absorbance 600 nm; higher = more signal, called active from +8 up or from −8 down.
The nature of experiment [5]: inhibition of PAO1 biofilm formation – strain PAO1, LB-PBS medium, absorbance 600 nm, primary screen (AID 1176). Note: test concentration not given here. The note with it: P. aeruginosa PAO1 growth/biofilm, A600, 12 h; higher = more signal.
Experiment [6] in a line: growth modulation of vineyard yeast isolate – strain RM11-1a, OD600, basal, 24 h, primary screen (AID 1177).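 Note: cultures grown under basal conditions with no added stressor; test concentration not given here.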 The note with it: S. cerevisiae RM11-1a growth, OD600, 24 h; higher = more signal, called active from +8 up or from −8 down.
Experiment [7] can be described thus: growth of efflux-deficient E. coli DRC39 – strain DRC39, OD650, 24 h, E. coli filamentation inducers, primary screen (AID 1178).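 Note: growth measured as culture turbidity by optical density at 650 nm; test concentration not given here.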 The note with it: E. coli DRC39 acrAB, higher = more signal, called active from +8 up or from −8 down.
Experiment [8] is described as follows: growth of efflux-deficient E. coli DRC39 – strain DRC39, OD650, 48 h, E. coli filamentation inducers, primary screen (AID 1179).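 Note: screen aims at cell division blockers that make cells filament.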 The note with it: E. coli DRC39 delta-acrAB growth, higher = more signal, called active from +8 up or from −8 down.
The nature of experiment [9]: viability profiling in RPMI8226 myeloma cells – cell-based, resazurin fluorescence, basal, 24 h, PK04 Diversity Set, profiling panel (AID 1180).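 Note: RPMI8826 multiple myeloma cell line at 5000 cells per well; test concentration not given here.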 The note with it: higher = more signal.
Experiment [10] has as its target E3 ubiquitin-protein ligase XIAP (Homo sapiens) (UniProt P98170). Put plainly: small molecules binding XIAP protein – biophysical, small-molecule microarray, fluorescence 635 nm, primary screen (AID 1181).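 Note: score merges 667 nm emission and signal to noise over triplicate slides.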 To be noted: higher = more signal.

Dihydroorotate dehydrogenase (quinone), mitochondrial (Plasmodium falciparum (isolate 3D7)), sequence (Q08210 whole entry, looked up): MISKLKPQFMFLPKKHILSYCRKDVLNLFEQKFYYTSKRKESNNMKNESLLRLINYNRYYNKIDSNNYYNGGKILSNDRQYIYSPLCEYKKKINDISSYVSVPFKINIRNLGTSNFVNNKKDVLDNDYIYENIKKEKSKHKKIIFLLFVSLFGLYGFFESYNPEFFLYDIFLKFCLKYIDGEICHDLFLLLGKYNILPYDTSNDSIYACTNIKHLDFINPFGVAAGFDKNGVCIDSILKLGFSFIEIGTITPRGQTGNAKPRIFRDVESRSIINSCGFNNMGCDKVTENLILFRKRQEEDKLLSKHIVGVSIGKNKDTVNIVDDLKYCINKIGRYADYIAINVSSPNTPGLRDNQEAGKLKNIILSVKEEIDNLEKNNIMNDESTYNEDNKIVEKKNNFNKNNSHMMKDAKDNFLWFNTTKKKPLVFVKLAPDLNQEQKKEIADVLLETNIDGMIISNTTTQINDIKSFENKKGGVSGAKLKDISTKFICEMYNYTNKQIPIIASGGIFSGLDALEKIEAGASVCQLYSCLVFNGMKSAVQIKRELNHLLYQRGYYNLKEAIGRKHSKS
E3 ubiquitin-protein ligase XIAP (Homo sapiens), sequence (P98170 whole entry, looked up): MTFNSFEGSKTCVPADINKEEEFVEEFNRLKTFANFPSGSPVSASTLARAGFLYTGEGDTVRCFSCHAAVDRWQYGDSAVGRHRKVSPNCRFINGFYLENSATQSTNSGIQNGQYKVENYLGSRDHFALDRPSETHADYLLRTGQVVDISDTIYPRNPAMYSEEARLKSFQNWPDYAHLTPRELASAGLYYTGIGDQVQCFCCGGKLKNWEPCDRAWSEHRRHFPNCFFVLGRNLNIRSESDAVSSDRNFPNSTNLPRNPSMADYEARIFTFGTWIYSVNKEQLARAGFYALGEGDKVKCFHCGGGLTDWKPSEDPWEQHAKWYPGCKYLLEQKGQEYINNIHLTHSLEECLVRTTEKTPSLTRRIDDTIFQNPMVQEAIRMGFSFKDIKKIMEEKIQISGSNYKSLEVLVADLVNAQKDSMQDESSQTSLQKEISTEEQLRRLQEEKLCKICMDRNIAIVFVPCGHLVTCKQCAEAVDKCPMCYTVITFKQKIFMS

Turning to `C=C(C(=O)CC[C@@H](OC(=O)c1cccnc1)c1ccc(OCCO)cc1)C(C)C`, the z-score in experiment [1] is -0.706; in experiment [2], -18.4 (active); in [3] it was -0.446 (inactive); in experiment [5], 0.907 (inactive); in [6], -22.2 (active); in experiment [7], -0.706 (inactive). Besides, the z-score was -0.694 (inactive) in [8] and -1.56 in experiment [9]. Besides, the composite z-score in experiment [4] was -3.83 (inactive); in experiment [10], -0.184.

With `O=P(NCC1(CC2(c3ccccc3)CO2)CC1)(c1ccccc1)c1ccccc1` (stereo not given), the z-score is -0.293 in experiment [1]; 1.19 (inactive) in experiment [2]; -0.242 (inactive) in [3]; 0.191 (inactive) in experiment [5]; 2.7 (inactive) in experiment [6]; -0.191 (inactive) in [7]. Further, the figures for the z-score in [8] and in experiment [9] were -0.0173 (inactive) and 0.0301, respectively. The composite z-score in [4] is -0.402 (inactive); in experiment [10], -0.102.

For `CCCNC(=O)[C@@]1(C)c2ccccc2C(=O)N(C(C)C)[C@H]1c1ccc(CO)cc1`, the z-score is 0.241 in [1]; -0.619 (inactive) in experiment [2]; 0.148 (inactive) in experiment [3]; 0.332 (inactive) in [5]; -0.531 (inactive) in experiment [6]; -0.252 (inactive) in experiment [7]. The z-score was -0.516 (inactive) in [8] and 0.0567 in [9]. The composite z-score in [4] was -0.44 (inactive); in [10] it was -0.0553.

Consider `O=C1C2C=CC(C(O)c3cccc4ccccc34)N(n3cnnc3)C2C(=O)N1Cc1ccccc1` (stereo not given), for which the z-score is -0.447 in experiment [1]; -17.4 (active) in [2]; -1.24 (inactive) in experiment [3]; -0.128 (inactive) in experiment [5]; -23.2 (active) in experiment [6]; -1.24 (inactive) in [7]. The z-score in [8] is -1.14 (inactive); in experiment [9] it was -1.07. In addition, the composite z-score is -2.08 (inactive) in [4] and -0.0421 in [10].

`Cc1ccc(N2C(=O)c3ccccc3[C@@H](C(=O)NC(C)C)[C@@H]2c2ccc(CO)cc2)nc1`: the z-score in experiment [1] is 1.48; in experiment [2], -1.69 (inactive); in [3], 1.09 (inactive); in experiment [5], 0.69 (inactive); in experiment [6], -0.434 (inactive); in experiment [7], 0.282 (inactive). The values for the z-score in experiment [8] and in experiment [9] were 0.375 (inactive) and 1.17, respectively. For the same compound, the figures for the composite z-score in experiment [4] and in experiment [10] were -0.309 (inactive) and 0.147, respectively.

For `O=c1cccc(-c2cccc3ccccc23)o1`, the z-score in experiment [1] is -0.0368; in experiment [2], -14.1 (active); in [3], -0.0171 (inactive); in experiment [5], 0.794 (inactive); in [6], -1.95 (inactive); in [7] it was -0.0645 (inactive). The z-score was -0.0042 (inactive) in experiment [8] and 0.024 in [9]. Besides, the composite z-score in experiment [4] is -2.39 (inactive); in [10], 0.126.

For the compound `CC(C)(C)OC(=O)CC[C@@]1(C(N)=O)N=C(c2ccc(OCCCO)cc2)O[C@@H]1c1ccccc1N=[N+]=[N-]`, the z-score in [1] was 0.55; in experiment [2], -0.231 (inactive); in experiment [3], -0.134 (inactive); in experiment [5] it was -0.18 (inactive); in experiment [6] it was 0.045 (inactive); in [7], 0.397 (inactive). Moreover, the z-score was 0.529 (inactive) in experiment [8] and 0.288 in experiment [9]. Further, the composite z-score was 0.974 (inactive) in experiment [4] and 0.0908 in [10].

In the case of `CC1CC/C=C\[C@H]2OC34C=CCN(c5ccc6ccccc6c5)C(=O)[C@H]3N(CCCCCO)C(=O)[C@@H]4C2C(=O)O1` (stereo not given in full), the z-score is -0.304 in experiment [1]; -0.317 (inactive) in [2]; -0.634 (inactive) in experiment [3]; -0.484 (inactive) in [5]; -0.122 (inactive) in experiment [6]; 0.11 (inactive) in experiment [7]. In addition, the z-score in experiment [8] is 0.312 (inactive); in experiment [9], -0.0986. Also, the values for the composite z-score in experiment [4] and in experiment [10] were -0.164 (inactive) and -0.471, respectively.

As for `COc1cc(NN2C(C(O)c3ccccc3)C=CC3C(=O)N(c4ccccc4)C(=O)C32)cc(OC)c1OC` (stereo not given), the z-score in experiment [1] was -1.04; in [2] it was 0.887 (inactive); in experiment [3], -0.417 (inactive); in [5], -0.0751 (inactive); in [6] it was 0.0729 (inactive); in experiment [7], 0.32 (inactive). In addition, the z-score in experiment [8] is 0.8 (inactive); in [9] it was -0.827. The composite z-score is -1.37 (inactive) in [4] and 0.219 in experiment [10].

On to `Cc1ccc(N2C(=O)c3ccccc3[C@](C)(C(=O)NCCN3CCOCC3)[C@@H]2c2ccc(CO)cc2)nc1`, for which the z-score is -0.946 in [1]; -0.574 (inactive) in [2]; 0.438 (inactive) in [3]; 0.31 (inactive) in experiment [5]; 0.548 (inactive) in experiment [6]; -0.0943 (inactive) in experiment [7]. For the same compound, the z-score in experiment [8] is -0.126 (inactive); in [9], 0.274. The composite z-score was 0.255 (inactive) in [4] and 0.086 in experiment [10].

For `COCCCNC(=O)[C@]1(Cc2ccccc2N=[N+]=[N-])N=C(c2ccc(OCCCO)cc2)O[C@@H]1c1ccccc1CN=[N+]=[N-]`, the z-score in experiment [1] was -0.412; in experiment [2], 0.0634 (inactive); in experiment [3], -2.16 (inactive); in [5], 1.83 (inactive); in experiment [6] it was -0.22 (inactive); in experiment [7], 2.79 (inactive). Moreover, the z-score is 0.499 (inactive) in experiment [8] and -2.01 in experiment [9]. Moreover, the results for the composite z-score in experiment [4] and in experiment [10] were 0.0785 (inactive) and 0.283, respectively.

As for `COC(=O)C(CC#Cc1ccc2c(c1)[C@]1(C(=O)N2)[C@H](C(=O)N2CCCCCCC2)[C@H]2C(=O)O[C@H](c3ccccc3)[C@H](c3ccccc3)N2[C@@H]1c1ccccc1OCCO)C(=O)OC`, the z-score was -0.198 in experiment [1]; 0.946 (inactive) in [2]; -0.0924 (inactive) in experiment [3]; 1.22 (inactive) in [5]; 0.0478 (inactive) in experiment [6]; -1.19 (inactive) in experiment [7]. The z-score is -0.513 (inactive) in experiment [8] and 0.218 in experiment [9]. Moreover, the composite z-score in experiment [4] is -4.91 (inactive); in experiment [10], 2.41.

Turning to `CCCCCCCCCCC(O)C1C=CC2C(=O)N(c3ccccc3)C(=O)C2N1Nc1ccc([N+](=O)[O-])cc1` (stereo not given), the z-score in experiment [1] was -0.573; in experiment [2], 0.673 (inactive); in [3] it was -0.0843 (inactive); in [5] it was 0.285 (inactive); in [6], 0.0401 (inactive); in experiment [7], -0.552 (inactive). The z-score in experiment [8] is 0.0458 (inactive); in experiment [9], -1.11. In addition, the results for the composite z-score in [4] and in [10] were -0.838 (inactive) and -0.126, respectively.
